Test results: PubChem BioAssay (NCI)
Several values for one entry are separate records, joined by “and”; a condition that tells them apart may be missing. Equal values may be shown once. The panel holds about 83,000 compounds, 20% with a hit somewhere; the sample as a whole holds those more often.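 In brief: 96-well plates, 48 h treatment, single concentration, percent growth endpoint.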 Activity calls are given as the source filed them. Rule for the calls: active = growth percent below 10; inactive = the rest.

These compounds were tested on MDA-MB-468 breast (assay: NCI-60 one-dose screen, 48 h (100 = growth as untreated, 0 = no growth, -100 = all killed)). Conditions: 10 µM unless noted.
In the case of `CC(C)(C)OC(=O)NCc1cccc(N=C=S)c1`, the growth is reported as 39.4% (inactive). For `CC(O)CCNC(c1ccccc1)C(O)c1ccccc1` (stereo not given), the growth was 116% (inactive). In the case of `CC1=CC(C)(C)NC(=S)N1c1ccc(Cl)cc1`, the growth is reported as 97.6% (inactive) and 105% (inactive). In the case of `COc1cc2cc(Oc3ccc(NC(=O)c4cccc(C(F)(F)F)c4)cc3)c(C)nc2cc1OCCN1CCCCC1`, the growth is reported as 37.6% (inactive). In the case of `CC(C)(C)c1cc(C(C)(C)c2ccccc2)cc(Cc2cc(C(C)(C)c3ccccc3)cc(C(C)(C)C)c2O)c1O`, the growth is reported as 95.2% (inactive). In the case of `C/C(=N/NC(N)=S)C(=O)O`, the growth is reported as 39.2% (inactive). `CCCCNc1ccc(C#N)c(OCCN(CC)CC)c1` was tested, and the growth was 90.1% (inactive). For `O=C(CN1CCN(c2cc(=O)n(-c3ccccc3)c3ccccc23)CC1)Nc1nc(-c2ccccc2)cs1`, the growth was 13.3% (inactive). `NS(=O)(=O)c1ccc(Nc2nc(O)c(/C=C3\C=Nc4ccccc43)s2)cc1` was tested, and the growth was 104% (inactive). For `CCCCCCCCCNCCCCCCCCC`, the growth was 22.5% (inactive). For `O=C(O)Cc1cccc(=O)c(O)c1C(=O)O`, the growth was 105% (inactive). `CC1(C)C(=O)/C(=C\c2cccnc2)C[C@]2(C)[C@H]3CC[C@@H]4[C@H]5[C@H](C(=O)/C=C/c6cccnc6)CC[C@]5(C(=O)O)CC[C@@]4(C)[C@]3(C)CC[C@@H]12` was tested, and the growth was -46.4% [100 µM] (active). With `Cc1[nH]nc2c(=S)[nH]c(=O)[nH]c12` the growth was 101% (inactive). In the case of `CCc1ccc(-c2ccc(Nc3ccccc3)nn2)cc1S(N)(=O)=O`, the growth is reported as 34.4% (inactive). With `Cc1ccccc1C[P+](c1ccccc1)(c1ccccc1)c1ccccc1` the growth was -17.6% (active). `Nc1c(Br)cc(O)c2c1C(=O)c1ccccc1C2=O` was tested, and the growth was -9.43% (active). In the case of `COc1ccc2[nH]cc(/C=C3/C(=O)Nc4ccc(Cl)cc43)c2c1`, the growth is reported as -10.9% (active). `O=C1c2ccccc2C23C(=C(c4cncnc4)c4ccccc42)CCCN13` (stereo not given) was tested, and the growth was 93.3% (inactive). With `COc1ccccc1CNCCCN1C(=O)c2ccc3c4c(ccc(c24)C1=O)C(=O)N(CCCNCCNCCCN)C3=O` the growth was -56.2% (active). With `CCCCCCCCCCCCCCCCCC(=O)OCCCCCCC` the growth was 114% (inactive). `C/C(=N/NC(N)=S)c1sc(Nc2cccc(Cl)c2)nc1C` was tested, and the growth was 47.3% (inactive). With `Cn1cc(-c2nnc(-c3cn(C)c4ncc(Br)cc34)o2)c2ccccc21` the growth was 39.3% (inactive). `CCn1c2ccc(O)cc2c2c(C)c3c[n+](C(C)C)ccc3c(C)c21` was tested, and the growth was -19.7% (active). With `CC(=O)CC(=O)c1ccccc1.[Cu+2]` the growth was 96.7% (inactive). `Cc1ccc(-c2nnc(SCc3nc(N)nc(Nc4ccccc4F)n3)n2-c2ccccc2)cc1` was tested, and the growth was 86.5% (inactive). `O=c1[nH]c(-c2cccc(F)c2)cc2cc(F)ccc12` was tested, and the growth was 33.2% (inactive). For `COc1ccc(NC(=O)COCCOCCNC[C@@H]2C(=O)O[C@H]3[C@H]2CC/C(COC(=O)OC/C2=C/CC[C@@]4(C)O[C@H]4[C@H]4OC(=O)[C@@H](CN(C)C)[C@@H]4CC2)=C\CC[C@@]2(C)O[C@@H]32)c(O)c1C(N)=O`, the growth was -19.5% (active). `NS(=O)(=O)c1ccc(Br)cc1` was tested, and the growth was 102% (inactive). With `N=C(N)c1ccc(-c2ccc(-c3ccc(Cl)c(Cl)c3)o2)nc1` the growth was -17% (active). In the case of `O=C(O)c1ccc(-n2cc(CNc3ccc(Cl)cc3)c(-c3ccc(F)cc3)n2)cc1`, the growth is reported as 106% (inactive). `CCOC(=O)Nc1cc2c(c(N)n1)N=C(c1ccccc1)CO2` was tested, and the growth was 2.06% (active). In the case of `C[C@@H]1C[C@H]2C(=O)O[C@@H](C)C(NC(=O)[C@H](Cc3cc(F)cc(F)c3)NC(=O)Nc3ccc(C4CC4)cc3F)C(=O)N3CCC[C@H]3C(=O)N3CCCC[C@H]3C(=O)N[C@@H](CO)C(=O)N2C1` (stereo not given in full), the growth is reported as -18.1% (active). With `O=C(NC1CCN(Cc2ccccc2)CC1)c1cc(-c2cccnc2)nc2ccc(Cl)cc12` the growth was 54.7% (inactive). In the case of `N#Cc1ncc(-c2cc(F)c(F)c(F)c2)c(NC2CCCCCC2)n1`, the growth is reported as 87.6% (inactive). For `CCC(C)(c1ccc(O)c(C)c1)c1ccc(O)c(C)c1`, the growth was 70.1% (inactive). In the case of `C=C(C)[C@@H]1C[C@@H]2Cc3ccc(Cl)c(C)c3N1O2`, the growth is reported as 96.3% (inactive). With `COc1ccc(-c2nc(SCCC(C)C)nc(N/N=C\c3cccc([N+](=O)[O-])c3)c2C#N)cc1` the growth was 12.7% (inactive). `Oc1ccc(N=Cc2ccccc2O)cc1` was tested, and the growth was 93.3% (inactive). For `COC(=O)[C@]12CC[C@@H](C)[C@H](C)[C@@H]1C1=CC[C@@H]3[C@@]4(C)CC(=O)[C@H](O)[C@@]5(C)COC(=C45)C[C@@]3(C)[C@]1(C)CC2`, the growth was -83.9% (active). For `O=C(c1nc2ccccc2[nH]1)C1C(c2ccc([N+](=O)[O-])cc2)C2CC3CCCCC3N2[C@@]12C(=O)Nc1cc(Cl)ccc12` (stereo not given in full), the growth was -1.98% (active).
